The results in this text go back to PubChem BioAssay (NCI).

This is part of a sample that, as a whole, favours compounds with a hit. Of some 83,000 tested, about 20% had one in any assay.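 Negative percent growth values reflect cell death: -40 means 40% of the cells present at the start died, and -100 means all died.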 Values without a mark were called inactive. The source made the active and inactive calls. How the source made its calls: active means growth percent below 10; inactive means the rest.

Among the test systems are HCT-15 colon; HT29 colon; SNB-75 CNS; SNB-19 CNS; U251 CNS; PC-3 prostate; SK-MEL-5 melanoma; UACC-62 melanoma; LOX IMVI melanoma; SK-MEL-28 melanoma.
What all share (assay): NCI-60 one-dose screen, 48 h (100 = growth as untreated, 0 = no growth, -100 = all killed)
Common to all, as to conditions: 10 µM

Turning to `c1ccc(CNc2nc(Nc3ccc(-c4nc5ccccc5[nH]4)cc3)c3cn[nH]c3n2)cc1`, the growth with HCT-15 colon is 0.22% (active); in the test with HT29 colon it was -13.9% (active); in the test on SNB-75 CNS it was 33%; in the test with SNB-19 CNS it was 36.3%; with U251 CNS it was -19.8% (active); with PC-3 prostate, 11.8%. For the same compound, the growth with SK-MEL-5 melanoma was -96.4% (active); in the test on UACC-62 melanoma it was -40.9% (active); in the test with LOX IMVI melanoma, -42.1% (active); in the test on SK-MEL-28 melanoma it was -8.67% (active).

For `O=C(O)CNS(=O)(=O)c1ccc(OCCOc2ccc(S(=O)(=O)NCC(=O)O)cc2)cc1`, the growth in the test on HCT-15 colon is 96%; with HT29 colon it was 98%; with SNB-75 CNS, 97.2%; in the test on SNB-19 CNS it was 106%; in the test with U251 CNS it was 99.9%; in the test on PC-3 prostate, 96.5%. Further, the growth was 97.4% in the test with SK-MEL-5 melanoma, 102% in the test with UACC-62 melanoma, 96.8% with LOX IMVI melanoma and 106% in the test with SK-MEL-28 melanoma.

On to `CC(=O)OCC(COC(C)=O)(COC(C)=O)COC(C)=O`, for which the growth was 102% in the test on HCT-15 colon; 102% in the test with HT29 colon; 105% in the test on SNB-75 CNS; 104% with SNB-19 CNS; 103% in the test on U251 CNS; 102% with PC-3 prostate. Besides, the growth is 93% in the test on SK-MEL-5 melanoma, 103% with UACC-62 melanoma, 98.1% in the test on LOX IMVI melanoma and 121% with SK-MEL-28 melanoma.

Take `FC(F)(F)c1ccc(-c2ncc(-c3ccc(C(F)(F)F)cc3)c(NCc3cc(C(F)(F)F)cc(C(F)(F)F)c3)n2)cc1`: the growth in the test on HCT-15 colon is 44.9%; with HT29 colon, 76.1%; with SNB-75 CNS, 72.4%; in the test on SNB-19 CNS, 29.1%; in the test with U251 CNS, 27.1%; in the test with PC-3 prostate, 31.4%. The growth with SK-MEL-5 melanoma is 96.9%; in the test with UACC-62 melanoma it was 51.6%; in the test on LOX IMVI melanoma, 21.5%; with SK-MEL-28 melanoma, 89.5%.

As for `COc1c(C)c(C)c(OC)c2c1[nH]c(=O)c1c3cccnc3cn21`, the growth in the test on HCT-15 colon was 118%; in the test with HT29 colon it was 104%; in the test on SNB-75 CNS it was 106%; in the test with SNB-19 CNS, 108%; in the test with U251 CNS, 106%; in the test with PC-3 prostate it was 97.3%. Besides, the growth with SK-MEL-5 melanoma was 119%; with UACC-62 melanoma, 98.4%; in the test with LOX IMVI melanoma, 107%; in the test with SK-MEL-28 melanoma, 125%.

`CCCOCC(O)CNCCN` (stereo not given): the growth in the test on HCT-15 colon is 98.2%; in the test on HT29 colon it was 102%; in the test with SNB-75 CNS, 93.4%; with SNB-19 CNS it was 102%; in the test with U251 CNS, 95.5%; with PC-3 prostate, 83.4%. The growth in the test on SK-MEL-5 melanoma was 106%; with UACC-62 melanoma, 101%; in the test on LOX IMVI melanoma, 104%; with SK-MEL-28 melanoma, 110%.

In the case of `COc1ccc(C2CC(c3ccc(-c4ccccc4)cc3)=NN2c2ccc(S(N)(=O)=O)cc2)cc1` (stereo not given), the growth with HCT-15 colon is 45.6%; with HT29 colon, 48.6%; in the test with SNB-75 CNS it was 81.7%; in the test on SNB-19 CNS, 65.2%; in the test with U251 CNS, 66.8%; in the test on PC-3 prostate it was 19.7%. Moreover, the growth is 85.5% in the test on SK-MEL-5 melanoma, 71.1% in the test on UACC-62 melanoma, 50.3% with LOX IMVI melanoma and 85.4% in the test on SK-MEL-28 melanoma.

Take `COc1ccc(C(=O)c2sc3nc(-c4cccs4)ccc3c2N)cc1OC`: the growth in the test on HCT-15 colon was 37.4%; with HT29 colon, 14%; in the test with SNB-75 CNS, 52.1%; in the test with SNB-19 CNS it was 71.7%; in the test with U251 CNS, 59%; in the test on PC-3 prostate, 39%. In addition, the growth was 24.3% with SK-MEL-5 melanoma, 59% in the test on UACC-62 melanoma, 55% in the test with LOX IMVI melanoma and 59.2% with SK-MEL-28 melanoma.

Turning to `C=CCc1cc(Nc2c3ccc(Cl)cc3nc3ccc(OC)cc23)cc(CN(CC)CC)c1O`, the growth is 9.53% (active) in the test on HCT-15 colon; 3.04% (active) in the test with HT29 colon; 13% in the test with SNB-75 CNS; 20.6% with SNB-19 CNS; 12.5% with U251 CNS; 9.79% (active) in the test with PC-3 prostate. Also, the growth with SK-MEL-5 melanoma is -92.7% (active); with UACC-62 melanoma it was 19.1%; in the test with LOX IMVI melanoma, -32.9% (active); in the test with SK-MEL-28 melanoma it was 39.1%.

On to `CCc1ccc(-c2nnc(COc3ccc(-c4nc5ccc(C)cc5[nH]4)cc3OC)o2)cc1`, for which the growth is 21.9% in the test with HCT-15 colon; 48.9% in the test with HT29 colon; -50% (active) with SNB-75 CNS; 77.5% with SNB-19 CNS; 25.5% in the test with U251 CNS; 36.6% in the test with PC-3 prostate. Also, the growth in the test with SK-MEL-5 melanoma was 15.3%; in the test with UACC-62 melanoma, 79.6%; with LOX IMVI melanoma, 48.2%; with SK-MEL-28 melanoma it was 77.4%.

`C=CCNCCCN1C(=O)c2ccc3c4c(ccc(c24)C1=O)C(=O)N(CCCNCC=C)C3=O`: the growth is -72.4% (active) in the test on HCT-15 colon; -17.1% (active) in the test on HT29 colon; -98.2% (active) in the test with SNB-75 CNS; -91.2% (active) in the test on SNB-19 CNS; -73.9% (active) in the test with U251 CNS; -15.5% (active) with PC-3 prostate. The growth in the test with SK-MEL-5 melanoma is -99.3% (active); in the test on UACC-62 melanoma, -80.4% (active); in the test on LOX IMVI melanoma, -77.5% (active); in the test on SK-MEL-28 melanoma it was -76.3% (active).

For `Nc1nsc(C(=O)c2ccc(O)cc2)n1`, the growth with HCT-15 colon is 102%; in the test on HT29 colon, 106%; in the test with SNB-75 CNS it was 101%; in the test on SNB-19 CNS, 103%; in the test with U251 CNS it was 93.5%; in the test with PC-3 prostate it was 76.1%. Also, the growth in the test with SK-MEL-5 melanoma was 97.9%; in the test on UACC-62 melanoma, 89%; in the test on LOX IMVI melanoma, 89.3%; in the test on SK-MEL-28 melanoma, 100%.

Take `CCN(CC)c1ccc(/C=C/C2=[N+](C)c3ccccc3C2(C)C)c(C)c1`: the growth with HCT-15 colon was 10.5%; in the test on HT29 colon it was 2.67% (active); with SNB-75 CNS, 7.22% (active); in the test with SNB-19 CNS, 20.6%; in the test with U251 CNS it was 7.12% (active); in the test with PC-3 prostate it was 7.18% (active). The growth in the test with SK-MEL-5 melanoma was -97.5% (active); with UACC-62 melanoma it was -21.4% (active); in the test with LOX IMVI melanoma it was 3.02% (active); in the test with SK-MEL-28 melanoma it was 9.14% (active).

Take `Cc1ccc(S(=O)(=O)N2CCc3ccccc3CC2)cc1`: the growth was 78.4% in the test on HCT-15 colon; 91.8% in the test on HT29 colon; 78.6% with SNB-75 CNS; 68% in the test on SNB-19 CNS; 56.3% with U251 CNS; 36.4% in the test on PC-3 prostate. Besides, the growth with SK-MEL-5 melanoma was 46.1%; in the test on UACC-62 melanoma, 74.1%; in the test on LOX IMVI melanoma, 76.4%; with SK-MEL-28 melanoma, 94.6%.

As for `Cn1c(N)c(N=Cc2ccccc2)c(=O)n(C)c1=O`, the growth in the test with HCT-15 colon was 103%; in the test on HT29 colon, 101%; in the test with SNB-75 CNS, 91.4%; with SNB-19 CNS, 105%; in the test with U251 CNS, 110%; with PC-3 prostate, 105%. Besides, the growth in the test with SK-MEL-5 melanoma is 108%; in the test on UACC-62 melanoma, 115%; with LOX IMVI melanoma it was 104%; in the test on SK-MEL-28 melanoma, 110%.

Turning to `COC(=O)c1ccc(Cn2ccc(=O)[nH]c2=O)cc1`, the growth is 101% in the test with HCT-15 colon; 99.5% in the test on HT29 colon; 90.6% with SNB-75 CNS; 110% in the test on SNB-19 CNS; 112% in the test on U251 CNS; 98.4% in the test with PC-3 prostate. Also, the growth with SK-MEL-5 melanoma was 109%; in the test on UACC-62 melanoma, 105%; in the test with LOX IMVI melanoma, 98.4%; with SK-MEL-28 melanoma, 111%.

`COc1cc(C2CC(=O)Nc3c2c(C)nn3-c2nc3ccccc3[nH]2)cc(OC)c1O` (stereo not given): the growth was 40.3% in the test on HCT-15 colon; 57.9% with HT29 colon; 6.05% (active) with SNB-75 CNS; 44.1% in the test on SNB-19 CNS; 53.3% with U251 CNS; 68.1% in the test on PC-3 prostate. Further, the growth with SK-MEL-5 melanoma is 60.8%; with UACC-62 melanoma, 67.2%; in the test on LOX IMVI melanoma, 55.1%; with SK-MEL-28 melanoma, 13.2%.

On to `Cc1ccc(-c2cc(C(=O)Nc3ccc(S(=O)(=O)N4CCCCC4)cc3)[nH]n2)c(O)c1`, for which the growth with HCT-15 colon is 23.5%; with HT29 colon, 2.87% (active); in the test on SNB-75 CNS it was 81.6%; in the test with SNB-19 CNS, 69%; in the test with U251 CNS it was 39.3%; with PC-3 prostate, 51.8%. The growth with SK-MEL-5 melanoma was 24.8%; in the test with UACC-62 melanoma it was 36.2%; with LOX IMVI melanoma, 54.3%; in the test with SK-MEL-28 melanoma it was 78.7%.

Turning to `COc1cccc(-c2nnc(COc3ccc(-c4nc5ccccc5[nH]4)cc3OC)o2)c1`, the growth was 78.3% in the test on HCT-15 colon; 96.1% in the test with HT29 colon; 109% with SNB-75 CNS; 98.1% in the test on SNB-19 CNS; 97% in the test with U251 CNS; 97.7% in the test with PC-3 prostate. The growth with SK-MEL-5 melanoma is 67.4%; in the test on UACC-62 melanoma, 95.1%; with LOX IMVI melanoma, 104%; with SK-MEL-28 melanoma, 98.1%.

`COc1cc(-c2nc3ccc(C)cc3[nH]2)ccc1OCC(=O)N=Nc1c(O)[nH]c2ccccc12`: the growth was 52.7% with HCT-15 colon; -77.1% (active) in the test with HT29 colon; -34.8% (active) in the test with SNB-75 CNS; -75.2% (active) in the test on SNB-19 CNS; -96.3% (active) with U251 CNS; -63.8% (active) with PC-3 prostate. Besides, the growth was 29.1% with SK-MEL-5 melanoma, -83.1% (active) in the test on UACC-62 melanoma, -97.7% (active) in the test on LOX IMVI melanoma and -77.5% (active) with SK-MEL-28 melanoma.
